Measured values taken from the supplement of paper PMC10849652.
The full data set covers some 7,900 targets. This sample favours those with a hit. About 0.6% of all pairs of compound and target were hits.

How the values were obtained:
Assay in all cases: log2 fold change, soluble protein after heating vs DMSO (PISA); higher = thermal stabilisation; K562 cells, 10 uM, 30 min; active = over 0.2 and 3.5 SD of the protein, either way, in both replicates (recomputed)
sotrastaurin = compound: CN1CCN(c2nc(C3=C(c4c[nH]c5ccccc45)C(=O)NC3=O)c3ccccc3n2)CC1 [sotrastaurin]
Outline: (§1)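 K562 cells at 2×10^6 cells/mL were treated for 30 min with 10 μM compound, and aliquots were heated for 3 min over 48°C-58°C before pooling. Extraction used PBS with 0.5% NP-40 at 4°C, and soluble protein was the supernatant after 21,000xg for 90 min, measured by TMTpro 16plex LC-MS/MS with channel sums equalised. Thermal stability values, relative to control samples and from duplicates, are log2 fold changes.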

alvocidib = compound: CN1CC[C@H](c2c(O)cc(O)c3c(=O)cc(-c4ccccc4Cl)oc23)[C@H](O)C1 [alvocidib]
Outline: as §1

Tubastatin A = compound: CN1CCc2c(c3ccccc3n2Cc2ccc(C(=O)NO)cc2)C1 [Tubastatin A]
Outline: as §1

[1] = compound: CNC(=O)C1=CC=CC=C1NC2=NC(=NC=C2Cl)NC3=C(C=C(C=C3)N4CCOCC4)OC
Outline: as §1

defactinib = compound: CNC(=O)c1ccc(Nc2ncc(C(F)(F)F)c(NCc3nccnc3N(C)S(C)(=O)=O)n2)cc1 [defactinib]
Outline: as §1

rucaparib = compound: CNCc1ccc(-c2[nH]c3cc(F)cc4c3c2CCNC4=O)cc1 [rucaparib]
Outline: as §1

encorafenib = compound: COC(=O)N[C@@H](C)CNc1nccc(-c2cn(C(C)C)nc2-c2cc(Cl)cc(NS(C)(=O)=O)c2F)n1 [encorafenib]
Outline: as §1

[2] = compound: COC(=O)[C@H](CCSC)NC(=O)C1=C(C=C(C=C1)NC[C@H](CS)N)C2=CC=CC=C2
Outline: as §1

saracatinib = compound: CN1CCN(CCOc2cc(OC3CCOCC3)c3c(Nc4c(Cl)ccc5c4OCO5)ncnc3c2)CC1 [saracatinib]
Outline: as §1

[3] = compound: CNc1nc(-c2ccc3c(N)n[nH]c3c2)cc(N2C[C@@H](C(=O)NC3CCCCC3)CC[C@H]2C)n1
Outline: as §1

Measured: log2 fold change

UBA52 (UniProt P62987)
inactive: sotrastaurin -0.029 | alvocidib 0.339 | Tubastatin A -0.004 | [1] -0.008 | defactinib 0.221 | rucaparib 0.421 | encorafenib 0.152 | [2] 0.08

TRIM4 (UniProt Q9C037)
active: [1] 0.439
inactive: sotrastaurin 0.024 | alvocidib -0.029 | Tubastatin A 0.097 | defactinib -0.029 | rucaparib 0.031 | encorafenib 0.04 | [2] -0.108

UBXN8 (UniProt O00124)
inactive: saracatinib -0.054 | sotrastaurin 0.027 | alvocidib 0.102 | Tubastatin A -0.144 | defactinib 0.065 | [3] -0.112 | encorafenib 0.094 | [2] -0.095
active: rucaparib -0.568

WARS1 (UniProt G3V5U1)
inactive: sotrastaurin 0.315 | rucaparib 0.228 | encorafenib -0.451

TXNRD1 isoform 7 (UniProt Q16881)
inactive: saracatinib -0.202 | sotrastaurin 0.019 | [1] -0.364 | defactinib -0.194 | rucaparib 0.263 | [3] 0.065 | encorafenib -0.085 | [2] 0.062

WDR75 (UniProt Q8IWA0)
inactive: saracatinib -0.109 | alvocidib 0.147 | Tubastatin A 0.173 | defactinib 0.144 | [3] 0.162 | [2] -0.197

U2AF1L5 (UniProt P0DN76)
inactive: saracatinib -0.013 | Tubastatin A 0.072 | [1] 0.084 | defactinib -0.409 | rucaparib 0.236 | [3] -0.023 | encorafenib 0.23 | [2] 0.107

TTC26
inactive: Tubastatin A -0.033 | defactinib 0.265 | [2] 0.144

TMEM184C (UniProt Q9NVA4)
Sequence of UniProt Q9NVA4 (Q9NVA4 whole entry, looked up): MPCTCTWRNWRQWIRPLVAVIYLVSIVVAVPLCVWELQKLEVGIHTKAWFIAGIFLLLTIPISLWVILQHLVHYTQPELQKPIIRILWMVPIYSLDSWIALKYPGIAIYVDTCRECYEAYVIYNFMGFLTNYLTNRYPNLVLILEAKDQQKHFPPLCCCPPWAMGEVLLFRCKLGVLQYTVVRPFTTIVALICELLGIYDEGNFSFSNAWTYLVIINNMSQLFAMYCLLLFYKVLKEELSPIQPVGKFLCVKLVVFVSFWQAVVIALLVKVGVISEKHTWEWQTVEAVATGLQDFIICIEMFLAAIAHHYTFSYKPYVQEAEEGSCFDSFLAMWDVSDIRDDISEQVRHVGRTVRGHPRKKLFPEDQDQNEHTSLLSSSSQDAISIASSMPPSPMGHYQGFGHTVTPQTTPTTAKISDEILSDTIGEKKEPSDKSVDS
inactive: saracatinib 0.022 | sotrastaurin 0.139 | alvocidib -0.123 | Tubastatin A 0.022 | defactinib -0.049 | rucaparib 0.028 | [3] -0.182 | encorafenib 0.051 | [2] 0.118

TRABD (UniProt Q9H4I3)
Sequence of UniProt Q9H4I3 (Q9H4I3 whole entry, looked up): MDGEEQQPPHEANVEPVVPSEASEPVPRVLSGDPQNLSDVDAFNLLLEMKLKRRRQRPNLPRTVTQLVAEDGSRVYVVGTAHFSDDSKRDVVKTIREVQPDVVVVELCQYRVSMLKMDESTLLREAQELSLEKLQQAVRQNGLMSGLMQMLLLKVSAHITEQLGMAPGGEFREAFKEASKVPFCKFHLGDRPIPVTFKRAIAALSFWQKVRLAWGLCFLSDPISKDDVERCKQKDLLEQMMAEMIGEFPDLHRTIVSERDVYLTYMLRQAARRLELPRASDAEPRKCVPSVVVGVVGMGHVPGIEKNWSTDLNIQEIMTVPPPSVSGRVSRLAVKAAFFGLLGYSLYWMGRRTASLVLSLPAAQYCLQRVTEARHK
inactive: sotrastaurin 0.003 | alvocidib -0.151 | Tubastatin A 0.06 | [1] 0.131 | defactinib -0.096 | rucaparib 0.073 | encorafenib -0.01 | [2] -0.033

TTC33 (UniProt Q6PID6)
inactive: saracatinib -0.103 | sotrastaurin 0.009 | alvocidib 0.041 | [1] 0.012 | defactinib 0.013 | rucaparib -0.008 | [3] -0.152 | encorafenib -0.014 | [2] 0.054

USP48 (UniProt Q86UV5)
inactive: sotrastaurin -0.123 | [1] -0.045 | rucaparib -0.102 | encorafenib 0.318

TVP23C (UniProt Q96ET8)
Sequence of UniProt Q96ET8 (Q96ET8 whole entry, looked up): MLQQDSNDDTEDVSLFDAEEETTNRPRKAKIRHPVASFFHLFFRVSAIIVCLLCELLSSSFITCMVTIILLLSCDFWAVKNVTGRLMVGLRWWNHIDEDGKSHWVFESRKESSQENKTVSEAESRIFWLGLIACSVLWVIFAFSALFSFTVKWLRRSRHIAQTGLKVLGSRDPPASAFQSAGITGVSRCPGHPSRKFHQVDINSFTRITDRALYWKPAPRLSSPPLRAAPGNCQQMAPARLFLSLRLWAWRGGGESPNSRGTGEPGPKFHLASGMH
inactive: saracatinib 0.025 | alvocidib -0.135 | Tubastatin A 0 | [1] 0.042 | defactinib 0.039 | rucaparib -0.205 | [3] 0.015 | encorafenib 0.129 | [2] 0.067

UCHL5 isoform 3 (UniProt Q9Y5K5)
inactive: sotrastaurin -0.292 | alvocidib -0.156 | Tubastatin A -0.035 | [1] 0.136 | defactinib 0.03 | rucaparib -0.08 | encorafenib 0.241 | [2] -0.254

UBE3B (UniProt Q7Z3V4)
inactive: saracatinib -0.028 | sotrastaurin 0.005 | alvocidib 0.122 | Tubastatin A 0.128 | [3] -0.032

TOM1L2 (UniProt Q6ZVM7)
inactive: saracatinib -0.02 | sotrastaurin -0.091 | [1] -0.102 | defactinib -0.072 | [3] -0.05 | [2] 0.058
active: alvocidib -0.357

TOM1 (UniProt O60784)
inactive: sotrastaurin -0.033 | Tubastatin A 0.002 | [1] -0.113

WARS1 (UniProt G3V277)
inactive: sotrastaurin 0.021 | Tubastatin A 0.005 | [1] -0.052 | defactinib 0 | [2] 0.14

VDAC1 (UniProt C9JI87)
inactive: saracatinib -0.027 | sotrastaurin 0.034 | alvocidib 0.201 | [1] -0.135 | rucaparib -0.247 | [3] -0.189 | encorafenib -0.087

WDR4 isoform 3 (UniProt P57081)
inactive: sotrastaurin 0.098

WARS1 (UniProt G3V3P2)
inactive: sotrastaurin 0.336

TMEM179B (UniProt Q7Z7N9)
inactive: sotrastaurin 0.151 | alvocidib 0.097 | Tubastatin A 0.036 | [1] 0.044 | rucaparib 0.026 | encorafenib -0.015

XAB2 (UniProt Q9HCS7)
inactive: saracatinib 0.052 | [3] 0.073

TMEM9B (UniProt Q9NQ34)
inactive: sotrastaurin 0.019 | alvocidib 0.075 | Tubastatin A -0.033 | [1] -0.029 | defactinib -0.029 | rucaparib -0.02 | encorafenib 0.063 | [2] -0.001

TSC2 (UniProt P49815)
Sequence of UniProt P49815 (P49815 whole entry, looked up): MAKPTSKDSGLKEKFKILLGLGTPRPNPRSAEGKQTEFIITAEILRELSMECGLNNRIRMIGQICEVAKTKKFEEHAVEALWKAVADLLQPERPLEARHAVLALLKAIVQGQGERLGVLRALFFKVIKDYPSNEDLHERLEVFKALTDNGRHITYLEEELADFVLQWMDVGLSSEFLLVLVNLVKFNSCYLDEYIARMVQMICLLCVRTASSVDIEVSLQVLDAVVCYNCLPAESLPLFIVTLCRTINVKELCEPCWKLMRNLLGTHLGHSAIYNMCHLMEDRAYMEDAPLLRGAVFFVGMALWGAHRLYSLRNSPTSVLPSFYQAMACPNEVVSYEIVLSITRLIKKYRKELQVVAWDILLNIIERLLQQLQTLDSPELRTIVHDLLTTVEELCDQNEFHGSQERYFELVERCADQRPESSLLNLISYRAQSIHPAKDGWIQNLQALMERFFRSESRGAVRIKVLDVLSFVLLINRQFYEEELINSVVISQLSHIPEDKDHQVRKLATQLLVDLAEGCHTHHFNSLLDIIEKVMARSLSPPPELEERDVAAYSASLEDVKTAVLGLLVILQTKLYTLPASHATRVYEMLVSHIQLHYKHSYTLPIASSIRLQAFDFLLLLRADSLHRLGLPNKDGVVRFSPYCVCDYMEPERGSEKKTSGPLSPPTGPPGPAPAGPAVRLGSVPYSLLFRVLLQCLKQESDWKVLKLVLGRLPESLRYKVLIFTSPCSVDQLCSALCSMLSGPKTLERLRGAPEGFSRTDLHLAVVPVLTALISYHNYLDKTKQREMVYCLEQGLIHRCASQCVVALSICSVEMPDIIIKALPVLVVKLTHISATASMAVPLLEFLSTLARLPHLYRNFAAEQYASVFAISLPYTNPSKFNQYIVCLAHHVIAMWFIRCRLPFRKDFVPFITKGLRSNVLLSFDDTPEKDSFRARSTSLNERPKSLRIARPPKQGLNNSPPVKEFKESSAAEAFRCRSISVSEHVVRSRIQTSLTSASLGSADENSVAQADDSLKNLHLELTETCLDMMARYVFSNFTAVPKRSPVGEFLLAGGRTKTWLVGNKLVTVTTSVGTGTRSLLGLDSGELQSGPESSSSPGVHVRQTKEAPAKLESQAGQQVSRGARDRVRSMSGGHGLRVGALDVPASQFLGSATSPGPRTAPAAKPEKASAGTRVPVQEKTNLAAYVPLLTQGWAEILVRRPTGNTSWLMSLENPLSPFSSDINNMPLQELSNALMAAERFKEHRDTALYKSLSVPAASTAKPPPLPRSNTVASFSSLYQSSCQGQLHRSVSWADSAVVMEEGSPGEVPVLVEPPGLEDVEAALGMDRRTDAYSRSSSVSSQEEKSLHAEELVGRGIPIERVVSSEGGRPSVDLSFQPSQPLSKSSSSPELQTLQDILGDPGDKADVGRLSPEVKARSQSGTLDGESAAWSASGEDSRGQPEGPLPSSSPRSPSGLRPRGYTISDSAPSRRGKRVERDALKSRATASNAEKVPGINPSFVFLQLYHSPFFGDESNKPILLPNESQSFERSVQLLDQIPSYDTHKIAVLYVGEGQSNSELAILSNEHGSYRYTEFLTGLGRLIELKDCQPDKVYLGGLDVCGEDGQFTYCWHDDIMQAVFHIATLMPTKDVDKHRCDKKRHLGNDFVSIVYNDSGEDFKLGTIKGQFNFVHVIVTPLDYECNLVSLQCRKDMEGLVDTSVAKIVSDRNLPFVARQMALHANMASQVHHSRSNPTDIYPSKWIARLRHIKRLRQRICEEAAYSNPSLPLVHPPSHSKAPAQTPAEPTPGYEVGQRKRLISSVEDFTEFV
inactive: sotrastaurin -0.085 | alvocidib -0.134 | Tubastatin A 0.437 | [1] -0.603 | rucaparib -0.097 | encorafenib 0.042

TRIQK (UniProt Q629K1)
inactive: saracatinib -0.014 | sotrastaurin -0.112 | alvocidib 0.011 | Tubastatin A -0.094 | [3] -0.045

TMEM41A (UniProt Q96HV5)
inactive: saracatinib 0.03 | sotrastaurin -0.057 | Tubastatin A -0.068 | [1] 0.008 | defactinib 0.003 | rucaparib -0.009 | [3] -0.011 | encorafenib 0.025 | [2] -0.012

TRPT1 isoform 4 (UniProt Q86TN4)
Sequence of UniProt Q86TN4 (Q86TN4 whole entry, looked up): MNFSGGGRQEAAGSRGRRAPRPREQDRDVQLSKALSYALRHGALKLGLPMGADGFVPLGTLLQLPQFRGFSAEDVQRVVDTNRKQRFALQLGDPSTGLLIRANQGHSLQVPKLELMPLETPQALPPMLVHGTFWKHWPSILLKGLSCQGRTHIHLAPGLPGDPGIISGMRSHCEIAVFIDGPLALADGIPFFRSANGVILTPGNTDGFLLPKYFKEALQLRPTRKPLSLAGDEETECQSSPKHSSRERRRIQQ
inactive: sotrastaurin -0.208 | [1] -0.069 | rucaparib 0.101 | encorafenib 0.036

WARS1 (UniProt G3V227)
inactive: saracatinib 0.003 | alvocidib -0.065 | Tubastatin A -0.053 | defactinib -0.001 | [3] 0.021 | [2] 0.3

TMEM104 (UniProt Q8NE00)
inactive: saracatinib -0.024 | alvocidib -0.013 | [1] -0.007 | rucaparib 0.06 | [3] -0.122 | encorafenib 0.056

UTP20 (UniProt O75691)
inactive: Tubastatin A -0.028 | [1] -0.051

UBAP2L (UniProt F8W726)
inactive: Tubastatin A -0.039 | [1] -0.05 | rucaparib -0.006 | encorafenib -0.021

TUBA4A (UniProt C9JJQ8)
inactive: saracatinib -0.148 | sotrastaurin -0.084 | alvocidib -0.191 | Tubastatin A 0.147 | defactinib -0.215 | rucaparib 0.186 | [3] 0.131 | encorafenib 0.078 | [2] -0.055

VWA3B isoform 6 (UniProt Q502W6)
Sequence of UniProt Q502W6 (Q502W6 whole entry, looked up): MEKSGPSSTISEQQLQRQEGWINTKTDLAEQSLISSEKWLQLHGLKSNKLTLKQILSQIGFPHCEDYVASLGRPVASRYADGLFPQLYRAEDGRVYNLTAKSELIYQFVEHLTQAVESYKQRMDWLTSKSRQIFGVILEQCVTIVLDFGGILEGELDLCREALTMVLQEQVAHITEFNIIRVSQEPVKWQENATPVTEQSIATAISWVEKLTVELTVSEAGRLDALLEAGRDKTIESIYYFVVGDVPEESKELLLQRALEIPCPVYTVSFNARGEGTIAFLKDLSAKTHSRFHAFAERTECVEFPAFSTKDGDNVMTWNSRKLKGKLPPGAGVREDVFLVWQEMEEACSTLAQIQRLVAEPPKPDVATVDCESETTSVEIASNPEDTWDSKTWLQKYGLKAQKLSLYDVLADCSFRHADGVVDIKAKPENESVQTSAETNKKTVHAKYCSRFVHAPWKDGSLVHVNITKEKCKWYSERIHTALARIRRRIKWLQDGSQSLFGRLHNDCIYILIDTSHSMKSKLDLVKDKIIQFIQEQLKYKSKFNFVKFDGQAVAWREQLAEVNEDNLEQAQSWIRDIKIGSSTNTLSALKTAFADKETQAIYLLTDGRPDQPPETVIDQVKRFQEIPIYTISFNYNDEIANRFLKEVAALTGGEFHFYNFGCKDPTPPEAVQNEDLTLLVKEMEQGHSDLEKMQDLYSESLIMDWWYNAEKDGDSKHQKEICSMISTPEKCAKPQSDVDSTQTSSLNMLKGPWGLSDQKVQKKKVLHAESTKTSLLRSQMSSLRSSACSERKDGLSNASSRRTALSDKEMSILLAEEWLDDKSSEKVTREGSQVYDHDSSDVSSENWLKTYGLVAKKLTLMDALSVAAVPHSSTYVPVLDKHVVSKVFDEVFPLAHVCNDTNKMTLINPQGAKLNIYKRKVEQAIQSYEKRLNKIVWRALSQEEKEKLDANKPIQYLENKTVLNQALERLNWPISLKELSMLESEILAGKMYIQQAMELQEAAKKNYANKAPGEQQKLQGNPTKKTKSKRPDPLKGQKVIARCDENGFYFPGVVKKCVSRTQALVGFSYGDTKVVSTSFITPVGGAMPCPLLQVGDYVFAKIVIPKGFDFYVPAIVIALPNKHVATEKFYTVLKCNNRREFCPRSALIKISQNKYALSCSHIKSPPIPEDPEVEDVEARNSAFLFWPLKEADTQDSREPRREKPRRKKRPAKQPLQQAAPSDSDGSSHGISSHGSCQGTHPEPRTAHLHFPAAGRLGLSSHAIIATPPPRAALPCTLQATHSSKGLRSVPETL
inactive: saracatinib 0.042 | alvocidib 0.079 | Tubastatin A -0.018 | [1] 0.017 | defactinib 0.039 | rucaparib -0.448 | [3] -0.076 | encorafenib 0.095 | [2] -0.04

TMEM268 isoform 3 (UniProt Q5VZI3)
inactive: saracatinib 0.033 | sotrastaurin -0.103 | alvocidib 0.069 | Tubastatin A 0.131 | [1] -0.017 | rucaparib -0.021 | [3] 0.046 | encorafenib -0.19

WDR46, A0A0G2JJL1
inactive: saracatinib 0.065 | sotrastaurin 0.052 | Tubastatin A -0.095 | [1] 0.007 | defactinib 0.408 | rucaparib 0.293 | [3] 0.119 | encorafenib 0.044 | [2] -0.138

XRCC1 (UniProt P18887)
Sequence of UniProt P18887 (P18887 whole entry, looked up): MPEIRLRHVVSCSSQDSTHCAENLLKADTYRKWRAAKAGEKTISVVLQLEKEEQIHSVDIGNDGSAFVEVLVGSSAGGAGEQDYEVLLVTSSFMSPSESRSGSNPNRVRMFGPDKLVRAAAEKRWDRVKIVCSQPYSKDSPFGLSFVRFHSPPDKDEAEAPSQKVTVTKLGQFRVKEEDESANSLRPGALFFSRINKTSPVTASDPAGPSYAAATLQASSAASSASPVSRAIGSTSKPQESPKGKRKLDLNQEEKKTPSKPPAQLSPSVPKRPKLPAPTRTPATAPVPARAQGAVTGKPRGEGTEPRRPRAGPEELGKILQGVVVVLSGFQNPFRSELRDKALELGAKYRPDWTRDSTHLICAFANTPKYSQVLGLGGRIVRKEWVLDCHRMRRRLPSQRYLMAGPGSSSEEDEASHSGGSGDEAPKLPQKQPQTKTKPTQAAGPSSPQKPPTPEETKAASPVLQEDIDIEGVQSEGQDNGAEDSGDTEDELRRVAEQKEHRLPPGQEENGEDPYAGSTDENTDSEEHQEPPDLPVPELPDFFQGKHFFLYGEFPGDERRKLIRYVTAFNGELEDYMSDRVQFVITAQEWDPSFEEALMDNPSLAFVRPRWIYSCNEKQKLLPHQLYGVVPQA
inactive: saracatinib 0.008 | sotrastaurin -0.264 | alvocidib -0.029 | Tubastatin A 0.055 | [1] 0.05 | [3] 0.148
